Experimental data from PubChem BioAssay AID504339 (National Center for Advancing Translational Sciences (NCATS), 2011).
The campaign covered roughly 390,000 compounds. About 17,000 (4.4%) were called active. Not shown: some 8% with an inconclusive outcome. The entries come from a sample that favours actives as a whole. A number with no mark means an inactive call. Calls follow the shape of the dose curve; as a rule, active = well fitted inhibition curve with a large enough effect; inconclusive = small, poorly fitted or top-dose-only effect; inactive = no such curve, though single readings can be large or run the other way.

biological target: Lysine-specific demethylase 4A (Homo sapiens) (UniProt O75164); assay: qHTS Assay for Inhibitors of JMJD2A-Tudor Domain; settings: AlphaScreen JMJD2A-Tudor / H3K4me3 peptide binding; series mostly up to 114 µM; activity change, negative = inhibition: at the top concentration; also: nearly all actives have a fitted effect of over 50% in size
Excerpt: JMJD2A is a jumonji-domain-containing lysine demethylase that uses Fe(II) together with 2-OG to effect oxidative demethylation of histones. Methylation is one of many […] modification that affect epigenetic transcription. […] It is proposed that the functions of JmjD2A binding to the histones, is to maintain marks after they are installed and to spread the modifications by […], establishing a self-propagating cycle for rapid methylation over a large area of chromatin. […] Thus, small molecule targeting of the JMJD2A-tudor domain interaction with its target methylhistone mark is expected to enable sophisticated experiments probing the fine regulatory pathways leading to selective demethylation of a given methyllysine locus based on the methylation state of adjacent histone marks. A quantitative high throughput AlphaScreen has been developed to identify small molecule inhibitors based on a protocol published by NCGC and SGC [4].
Although AlphaScreen has significant advantages with its utility in a variety of epigenetic target assays, the primary screening data provided in this deposition should be used with caution due to the prevalence of screening artifacts. The top compound concentration tested was high (>100uM) in this assay, which increases number of actives and potential artifacts. An AlphaScreen counterscreen is highly recommended to be run against any putative actives to eliminate non-specific artifacts. Alternatively, one can use other AlphaScreen assays in PubChem to filter out promiscuous hits.
[1] Lee, J. et al. Distinct binding modes specify the recognition of methylated histone H3K4 and H4K20 by JMJD2A-tudor. Nat Struct Mol Biol. 15(1); 109-11. 2008. PMID: 18084306
[2] Yasgar, et al. Compound Management for Quantitative High-Throughput Screening. JALA. 2008 Apr;13(2):79-89. PMID: 18496600
[3] Inglese, et al. Quantitative high-throughput screening: a titration-based approach that efficiently identifies biological activities in large chemical libraries. Proc Natl Acad Sci. 1;103(31):11473-8. 2006. PMID: 16864780
[4] Quinn et al. A homogeneous method for investigation of methyl-dependent protein-protein interactions in epigenetics. Nucleic Acids Res., 38(2):e11. 2010. PMID: […]
[5] Baell,Holloway. New substructure filters for removal of pan assay interference compounds (PAINS) from screening libraries and for their exclusion in bioassays. J Med Chem. 53(7):2719-40. 2010. PMID: 20131845
NIH Molecular Libraries Probe Production Network [MLPCN]
NIH Chemical Genomics Center [NCGC]
Structural Genomics Consortium (SGC)
To each well of a 1,536w plate, 2ul of JMJD2A-Tudor (final 100nM) and 1ul biotinylated histone peptide methylated at Lys4 [b-H3(1-18)K4me3] (final 50nM) were added in 1x PBS buffer, pH 7.4, containing 0.01% Tween-20, using a nanoliter dispenser. Formation of a protein-peptide complex proceeded at room temperature for 30 min. A Kalypsys pin-tool transferred 23nl of library compound solution in DMSO to each well. Following a 30 min incubation of the protein-peptide complex with compounds at room temperature, a mixture of 40 µg/mL each streptavidin-coated donor and nickel chelate acceptor AlphaScreen beads (final 10 µg/mL) was added in a 1ul dispense for a final volume of 4ul, followed by a brief centrifugation (1000 rpm, 1 min). Plates were incubated protected from the light for 20 min at room temperature. Microplates were then read on an EnVision multilabel plate reader using the 1,536 plate HTS AlphaScreen aperture (excitation time 80 ms, measurement time 240 ms).
% is scaled to controls: 0 for no effect and ±100 for the full control effect; potency is read from the fitted curve at half-maximal effect.

Lysine-specific demethylase 4A (Homo sapiens), sequence (O75164 whole entry, looked up, the tested form may be a part): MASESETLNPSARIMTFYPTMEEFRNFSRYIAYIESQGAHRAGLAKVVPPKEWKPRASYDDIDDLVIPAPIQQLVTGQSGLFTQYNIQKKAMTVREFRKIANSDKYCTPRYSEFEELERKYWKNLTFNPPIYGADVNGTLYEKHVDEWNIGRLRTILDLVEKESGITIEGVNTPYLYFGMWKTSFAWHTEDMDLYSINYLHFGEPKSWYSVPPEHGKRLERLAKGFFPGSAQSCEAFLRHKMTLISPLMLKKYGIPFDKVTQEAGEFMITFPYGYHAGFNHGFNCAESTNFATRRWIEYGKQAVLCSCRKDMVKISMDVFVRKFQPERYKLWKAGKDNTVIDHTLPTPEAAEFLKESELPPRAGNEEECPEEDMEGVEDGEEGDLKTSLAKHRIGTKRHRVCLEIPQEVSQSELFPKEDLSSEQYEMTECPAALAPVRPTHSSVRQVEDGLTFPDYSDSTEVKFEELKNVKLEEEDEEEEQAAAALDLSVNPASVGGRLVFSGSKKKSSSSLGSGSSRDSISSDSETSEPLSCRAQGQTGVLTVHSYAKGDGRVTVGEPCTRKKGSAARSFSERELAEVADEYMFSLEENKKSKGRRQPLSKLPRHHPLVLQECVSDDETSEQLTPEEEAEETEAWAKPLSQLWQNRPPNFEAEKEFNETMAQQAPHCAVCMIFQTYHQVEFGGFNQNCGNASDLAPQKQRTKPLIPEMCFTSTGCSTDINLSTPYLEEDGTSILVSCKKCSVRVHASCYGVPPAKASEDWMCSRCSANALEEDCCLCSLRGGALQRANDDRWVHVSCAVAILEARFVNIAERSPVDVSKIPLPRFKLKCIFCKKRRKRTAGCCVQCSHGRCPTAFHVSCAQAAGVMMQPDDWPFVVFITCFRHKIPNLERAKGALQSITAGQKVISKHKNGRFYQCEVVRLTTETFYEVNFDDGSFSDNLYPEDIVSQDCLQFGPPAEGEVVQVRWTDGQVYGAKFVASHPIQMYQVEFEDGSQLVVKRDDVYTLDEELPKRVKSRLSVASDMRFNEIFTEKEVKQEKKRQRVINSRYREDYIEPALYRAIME

Structure (SMILES) | activity change, negative = inhibition [%] | Potency
O=C(Nc1ccc(Oc2ccccc2)cc1)C1CCN(S(=O)(=O)c2ccc(Cl)cc2)CC1 | 2.08 | –
CCOC(=O)C1=C(CN2CCc3ccccc32)NC(=O)NC1c1cccc([N+](=O)[O-])c1 (stereo not drawn) | – | 44.7 µM (active)
O=C(Nc1nnc(Cc2ccccc2)s1)c1cnccn1 | – | 50.1 µM (active)
CC(C)n1c(=S)[nH]c2cc(C(F)(F)F)ccc21 | -16.9 | –
OCc1cnc(SCc2ccc(F)cc2)n1Cc1ccc(F)cc1 | -28.4 | –
Cc1cccc(NC(=O)CSc2nc3c(oc4ccccc43)c(=O)n2-c2ccc(F)cc2)c1 | -0.727 | –
Oc1ccc(-c2nc3ccc(Cl)cn3c2Nc2ccc3c(c2)OCO3)cc1 | -22 | –
Cc1cc(Cl)ccc1NC(=O)Cc1ccc(NC(=O)N2CCCCc3ccccc32)cc1 | -24 | –
Cc1ccccc1OCC(=O)N(Cc1cccc(F)c1)C1CCS(=O)(=O)C1 (stereo not drawn) | -5.52 | –
Oc1ccc(Cl)cc1C1C=C(c2ccc3c(c2)OCO3)NC(c2ccc(F)c(Br)c2)N1 (stereo not drawn) | -30.8 | –
CCn1c2ccccc2c2nnc(SCC(=O)O)nc21 | -18.6 | –
CCOc1ccccc1NC(=O)Cn1c(=O)n(-c2cccc(C)c2)c(=O)c2c1c1cc(OC)ccc1n2C | 4.78 | –
O=C(NCCCc1ccccc1)C(=O)NCC1OCCN1S(=O)(=O)c1ccccc1 (stereo not drawn) | -7.53 | –
Cc1ccc(CN2C(=O)SC(Nc3ccccc3)C2=O)cc1 (stereo not drawn) | 14.8 | –
CCCCCCSc1ccc([C@@H]2[C@@H]3C(=O)N(CC)C(=O)[C@@H]3[C@]3(C(=O)OC)CCCCN23)cc1OC | – | 56.2 µM (active)
Cc1noc(/C=C/N(C)C)c1S(=O)(=O)N1CCCC(C(=O)Nc2cccc(F)c2)C1 (stereo not drawn) | 0.662 | –
Cc1cc([N+](=O)[O-])c(NC2CCCCC2)c([N+](=O)[O-])c1 | – | 25.1 µM (active)

Structure (SMILES) | activity change, negative = inhibition [%] | Potency
COc1ccc(CCNc2nc(-c3ccc(Cl)cc3)cc(C(F)(F)F)n2)cc1OC | 8.53 | –
COc1ccccc1C1C(C(=O)N2CCCCC2)=C(C)Nc2nc3ccccc3n21 (stereo not drawn) | -17.1 | –
Nc1ccc(S(=O)(=O)NC(=O)c2ccccc2)cc1 | -2.76 | –
COc1ccc(CNC(=O)CSc2n[nH]c(-c3ccc(F)cc3)n2)cc1 | -17.5 | –
CCCCc1nnc(NC(=O)CSc2nc(C)cc(=O)[nH]2)s1 | -18.6 | –
O=c1cc(-c2ccccc2)n2c(SCc3ccccc3)nnc2[nH]1 | -11.4 | –
Cc1ccc2sc(N(Cc3cccnc3)C(=O)C3COc4ccccc4O3)nc2c1C (stereo not drawn) | -15.6 | –
Cc1cccc(N2CCN(C(=O)c3oc(=O)c4ccccc4c3-c3ccccc3)CC2)c1C | -28 | –
Oc1c(CN2CCN(c3ccc(F)cc3)CC2)cc(Cl)c2cccnc12 | – | 25.1 µM (active)
CC(C)(C)NS(=O)(=O)c1ccc(NC(=O)NC2CCCCC2)cc1 | -9.35 | –
COc1ccc(CNC(=O)COC(=O)C(CCSC)N2C(=O)c3ccccc3C2=O)cc1 (stereo not drawn) | -34 | –
COc1ccccc1-c1cc(C(F)(F)F)nc(S(=O)(=O)CCCC(=O)Nc2ccc(F)cc2F)n1 | -6.48 | –
Cc1ccc(C)c(N2CCN(Cc3nnc(-c4ccccc4)o3)CC2)c1 | -4.79 | –
COc1cc(/C=C/C(=O)OCC(=O)N2CCOCC2)ccc1OCC#N | – | 50.1 µM (active)
COc1cc(/C=N/O)cc(Br)c1OCc1cccc(Cl)c1 | 45.4 | –
COc1ccc(/C=C2/C(=O)OCc3cc(OC)c(OC)cc32)c(OC)c1 | -34.3 | –
